Source: PubChem BioAssay AID1488 (Vanderbilt High Throughput Screening Facility, 2009)
Hit rate of the full screen: of about 1,700 compounds, about 310 (18%) were called active. Not shown: some 25% with an inconclusive outcome.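 How the source made its calls: active means fluorescence change differs from the solvent-only DMSO control mean at a set confidence level in both duplicate runs; inconclusive means differs from solvent-only control mean in just one of two runs; inactive means the rest.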 Shown is part of a subset that was picked to be rich in actives.

What follows are compounds tested against Muscarinic acetylcholine receptor M1 (Rattus norvegicus) (UniProt P08482) (assay: rat M1 muscarinic receptor agonists, confirmation, CHO-M1 cells, Fluo-4 calcium, duplicate retest (AID 1488;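 further: an EC20 dose of acetylcholine follows compound addition during the same imaging run; raw fluorescence intensity difference in instrument units with no normalization to controls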)). Details: Fluo-4 calcium fluorescence, agonist mode, at 10 µM, actives lie on both sides.
Muscarinic acetylcholine receptor M1 (Rattus norvegicus), sequence (P08482 whole entry, looked up): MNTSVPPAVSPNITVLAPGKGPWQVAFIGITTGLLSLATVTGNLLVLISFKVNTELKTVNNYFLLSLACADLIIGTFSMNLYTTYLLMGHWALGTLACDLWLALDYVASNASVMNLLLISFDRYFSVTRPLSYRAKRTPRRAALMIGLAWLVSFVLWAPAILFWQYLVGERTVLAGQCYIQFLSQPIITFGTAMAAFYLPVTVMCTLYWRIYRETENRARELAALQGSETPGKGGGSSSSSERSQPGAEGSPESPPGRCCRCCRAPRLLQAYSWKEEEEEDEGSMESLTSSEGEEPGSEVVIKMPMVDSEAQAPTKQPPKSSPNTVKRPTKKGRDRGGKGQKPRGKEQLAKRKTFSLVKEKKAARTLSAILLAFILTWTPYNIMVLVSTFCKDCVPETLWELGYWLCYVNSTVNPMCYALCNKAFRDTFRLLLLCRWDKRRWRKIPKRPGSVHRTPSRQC

Fluorescence change (max-min), inactive:
O=C(CC1Nc2ccccc2NC1=O)Nc1ccccc1 (stereo not given) -7.08, Cc1cc(NC(=O)COc2ccc(Cl)cc2Cl)n(CCC#N)n1 -3.95, O=C(NCCc1ccc2c(c1)OCCO2)c1cc2ccccc2o1 25, O=C(CSc1nnc(-c2ccco2)n1Cc1ccccc1)NC(=O)NCc1ccco1 -3.05, COCCNC(=O)C(c1ccc(C)o1)N(Cc1cccs1)C(=O)c1snc(C(N)=O)c1N (stereo not given) -1.36, CCOc1ccc2[nH]c(=O)c(CN(Cc3nnnn3Cc3ccccc3)CC3CCCO3)cc2c1 (stereo not given) 19.2, Fc1ccc2[nH]c3c(N4CCSCC4)ncnc3c2c1 6.07, O=C(O)c1ccc(COCC(F)(F)F)cc1 -6.5, CC1CCCC(C)N1C(=O)CN1CCN(c2nc(-c3ccc(F)cc3)cs2)CC1 (stereo not given) -5.14, CCc1nc(Nc2ccc3nccnc3c2)c2oc3ccccc3c2n1 -1.32, Cc1ccc2oc(=O)c3cnn(CC(=O)N4CCN(c5ccccn5)CC4)c3c2c1 -16.8, CC(C)(C)c1cc(CN2CCN(CCC#N)CC2)cc(C(C)(C)C)c1O 23.3, COc1ccc(CCNC(=O)c2ccco2)cc1 -16.3, Cc1ccc(S(=O)(=O)Nc2ccc3ncccc3c2)cc1 17.4, CC(=O)Nc1ccc(NC(=O)CN2CCCC(C)C2)c(Cl)c1 (stereo not given) -10.1, COc1ccc(C(C(O)C(=O)c2c[nH]c3ccccc23)N2CCN(c3ccccc3)CC2)cc1 (stereo not given) -11.7, COc1cccc2c(C)c(C(=O)O)[nH]c12 4.27, COc1cccc(-n2cc3c(c2-c2ccccc2)c(=O)n(C)c(=O)n3C)c1 -22.4, COc1ccccc1N1CCN(C(=O)c2c(-c3c(Cl)cccc3Cl)noc2C)CC1 -19.2, CCOc1nc(-c2ccc(OC)cc2)ccc1-c1noc(-c2cc(OC)c(OC)c(OC)c2)n1 -5.3, O=C(COC(=O)CCc1c[nH]c(=O)[nH]1)Nc1ccccc1Cl 13.2, CCOc1ccc(NC(=O)N2CC=C(n3c(=O)[nH]c4ccccc43)CC2)cc1 -24, Cn1c(C(=O)NCCc2ccsc2)cc2c(=O)n(C)c3ccccc3c21 -12.8, Cc1cc2cc(CN(Cc3cccs3)Cc3nnnn3CC3CCCO3)c(=O)[nH]c2cc1C (stereo not given) 7.46, C(=N\n1cnnc1)/c1cccnc1 -17.4, c1cnn(-c2cc(N3CCOCC3)ncn2)c1 -19, O=C(Nc1cccc(NC(=O)N2CCN(c3ccccc3)CC2)c1)N1CCN(c2ccccc2)CC1 1.01, O=C1c2ccccc2-c2ncnc3c(N4CCOCC4)cc(N4CCOCC4)c1c23 -15.7, Cc1nn2c(c1-c1ccccc1)N=C(c1ccco1)CC2c1ccccc1 (stereo not given) 21.8, COc1ccccc1Cc1nc(-c2ccc(C)cc2)no1 -14, O=C(CSc1nnc(Cn2cnc3ccccc32)o1)c1ccccc1 -8.96, Cn1c(=O)c2c(nc(SCC(=O)Nc3ccccc3N3CCCCC3)n2C)n(C)c1=O -20.5, O=C(NCc1ccccn1)c1ccc2nc(-c3ccco3)c(-c3ccco3)nc2c1 28.5, Cc1nc(CNS(=O)(=O)c2ccc(Oc3ccccc3)cc2)cs1 -2.69, FC(F)(F)COc1nc(N2CCCCC2)nc(N2CCNCC2)n1 -8.96, O=C(Nc1nc(-c2ccc3c(c2)OCO3)cs1)c1ccncc1 -8.33, c1n[nH]c(NCc2ccc3c(c2)OCO3)n1 -9.45, O=C(Nc1ccccc1N1CCN(C(=O)c2ccccc2)CC1)c1ccc2c(c1)OCO2 -2.28, O=C(Cn1cc(C(=O)c2cccs2)c2ccccc21)NCc1cccs1 -4.9, CC(NC(=O)CSc1nc2c(cc1C#N)CN(C)CC2)c1ccccc1 (stereo not given) 41.3, O=C(c1ccccc1)c1ccc(OC(=O)N2CCCC2)cc1 -8.75, CCOc1cc(N2CCOCC2)c(OCC)cc1NC(=O)COc1cccc2cccnc12 -14.8, COC(=O)c1ccc(CSc2nc3ccccc3c(=O)n2-c2cccc(OC)c2)o1 -9.69, CN1C(=O)c2ccc(NC(=O)c3c(F)c(F)c(F)c(F)c3F)cc2C1=O 1.53

Fluorescence change (max-min), active:
CC(=O)OC(C)C[N+](C)(C)C (stereo not given) 529, CCCN1CC=C2C(C#N)=C(N)C(C#N)(C#N)C(c3cc(OC)ccc3OC)C2C1 (stereo not given) 85.5, COc1ccccc1NC1=NC(c2ccc(Cl)cc2)N=C(N)N1 (stereo not given) -28.2, N#CC1=C(N)Oc2c(sc3ccccc23)C1c1ccco1 (stereo not given) 140, COc1ccc2nc(N3CCCC(O)C3)c(C#N)cc2c1 (stereo not given) 206, CCOC(=O)C1CCCN(Cc2nc(N)nc(Nc3ccc(C)cc3)n2)C1 (stereo not given) 127, CCOc1ccc2nc(N3CCCN(C(=O)Nc4ccccc4C)CC3)c(C#N)cc2c1 282, O=C(CSc1nc2ccccc2o1)N1CCN(c2ccc(Cl)cc2)CC1 -34.5, CC(C)OCCCNc1ncnc2c1[nH]c1ccc(F)cc12 51.6, CCOC(=O)c1cc2n(c1N)-c1ccccc1C2=O 1700, CCN=C1SC(CC(=O)Nc2ccc(C)cc2)C(=O)N1CC (stereo not given) -26.1, COc1ncnc2c1N=C1CC(C)(C)CC(N)=C1S2 175, CCN(CC)c1ccc2cc(C(=O)O)c(=O)oc2c1 153, CCN(CC)c1ccc2oc(=O)c(C)nc2c1 165, CC(C[N+](C)(C)C)OC(N)=O (stereo not given) 389, Cc1ccc(C(=O)COc2cccc(NC(=O)c3ccco3)c2)cc1 131, O=C(NCCC1=CCCCC1)C1CCN(Cc2cnn(-c3ccccc3)c2-n2cccc2)CC1 -25.7, Cc1cccn2c(=O)c3cc(C#N)c(=NC(=O)c4cccnc4)n(CC4CCCO4)c3nc12 (stereo not given) 310, CCOc1cc(-c2nc3cc(C)ccn3c2NCC2CCCO2)ccc1O (stereo not given) -30.6, c1ccc2c(c1)OCC(CNc1ncnc3nc[nH]c13)O2 (stereo not given) 512, CCOC(=O)CSc1nc2c(sc(=S)n2CCc2ccccc2)c(=O)n1Cc1ccco1 -34.1
